Records with an inconclusive call do not appear. Activity calls are given as the source filed them. Unless noted, the call rests on the fitted dose curve; in most records, active means well fitted curve in the direction sought with a large enough effect in the repeat runs; inconclusive means weak or mixed curves; inactive means no such curve, though single readings can be large; an effect the other way counts as inactive or inconclusive.

Assay [1] in a line: qHTS assay for small molecules that induce genotoxicity in human embryonic kidney cells expressing luciferase-tagged ATAD5 (AID 651632). Further: nearly all actives have a fitted effect of over 15% in size. Further: potency means the concentration at half of the fitted maximal effect. In a few lines:
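HEK293T cells carrying a luciferase reporter tagged to ATAD5 were exposed to compound or DMSO vehicle for 16 hr at 37C, 5% CO2. Amplite was added, and after 30 min at room temperature luciferase activity was read as a marker of ATAD5 induction.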
On the technique in general: In qHTS, concentration-response curves come from the screen itself.

A short description of assay [2]: qHTS assay for small molecule agonists of the p53 signaling pathway - cell viability (AID 651633; calls by dose curve; further: nearly all actives have a fitted effect of over 30% in size; further: potency means the concentration at half of the fitted maximal effect). In a few lines:
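p53RE-bla cells, seeded at 4,000 per well and rested 5 h at 37 C/5% CO2, received compounds in DMSO for 16 h at 37 C. CellTiter-Glo was then added, and luminescence was read after 30 min at room temperature to gauge cytotoxicity.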

Assay [3] in a line: qHTS assay for small molecule disruptors of the mitochondrial membrane potential - cell viability (AID 720634; calls by dose curve;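 further: human HepG2 liver cancer cells; series mostly up to about 83 µM; nearly all actives have a fitted effect of over 20% in size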). In a few lines:
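HepG2 cells seeded overnight at 37 C, then exposed to compound or DMSO for 1 hr at 37 C, 5% CO2. m-MPI dye added, then CellTiter-Glo for 30 min at room temperature; viability read as ATP luminescence.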

A short description of assay [4]: qHTS assay to test for compound auto fluorescence at 590 nm (red) in HepG2 cells (AID 720674). The gist of the method:
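Rose Bengal sodium served as the red fluorophore standard. HepG2 monolayers (overnight attachment, MEM with 10% FBS) were exposed to test compounds for 1 hr at 37 C and read at Ex 540/Em 590 nm.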

Assay [5] is described as follows: qHTS assay to test for compound auto fluorescence at 535 nm (green) in HepG2 cells (AID 720675).
The nature of assay [6]: qHTS assay to test for compound auto fluorescence at 460 nm (blue) in HEK293 cells (AID 720678). In a few lines: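 HEK293 cells (2,000/well, medium with 10% dialyzed FBS) attached 4-5 hr, then exposed to compound overnight at 37C, 5% CO2. Blue fluorescence read at 405/460 nm, with triamterene as reference fluorophore.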
The nature of assay [7]: qHTS assay to test for compound auto fluorescence at 590 nm (red) in HEK293 cells (AID 720679). The gist of the method:
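HEK293 cells (2,000/well, 10% dialyzed FBS) attached 4-5 hr, then dosed with compound or DMSO and incubated overnight at 37C, 5% CO2. Red fluorescence read at 540/590 nm, Rose Bengal sodium as reference fluorophore.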

Assay [8] in a line: qHTS assay for small molecules that induce genotoxicity in human embryonic kidney cells expressing luciferase-tagged ATAD5 - cell viability (AID 651634; calls by dose curve; further: nearly all actives have a fitted effect of over 25% in size). In a few lines: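 HEK293T cells expressing luciferase-tagged ATAD5 were exposed to compound or DMSO for 15.5 hr at 37C, 5% CO2. Viability was then read as live-cell protease activity by CellTiter-Fluor fluorescence after 30 min at 37C.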

Assay [9] can be described thus: qHTS assay for small molecule disruptors of the mitochondrial membrane potential (AID 720635). Further: potency means the concentration at half of the fitted maximal effect. In a few lines:
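HepG2 cells (2,000/well) attached overnight at 37C, then took compound for 1 hr at 37C, 5% CO2. Mito-MPS dye was added for 30 min; fluorescence was read at 490/535 nm (monomers) and 540/590 nm (aggregates).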

In the case of `CC(C)CCC[C@@H](C)[C@H]1CC(=O)C2=C3CC[C@H]4C[C@@H](O)CC[C@]4(C)[C@H]3CC[C@@]21C`, the Potency result in [1], in assay [2], in [3], in assay [4], in [5] and in assay [6] was “inactive” in each case. The Potency result in assay [7] was “inactive”.
As for `CCC[C@@]1(CCc2ccccc2)CC(O)=C([C@H](CC)c2cccc(NS(=O)(=O)c3ccc(C(F)(F)F)cn3)c2)C(=O)O1`, the Potency entry in [1], in assay [8], in [3], in assay [4], in assay [5] and in assay [6] was “inactive” each time. Moreover, the Potency result in assay [7] is “inactive”. Further, the Potency in assay [9] is 23.7 µM (active).
Consider `COc1ccc(C2(C#N)CCC(C(=O)O)CC2)cc1OC1CCCC1` (stereo not given), for which the Potency result in assay [1], in [2], in [3], in assay [4], in assay [5] and in [6] was “inactive” in each case. Besides, the Potency entry in assay [7] was “inactive”.
Turning to `C=C(NC(=O)C(=C)NC(=O)c1csc(C2=N[C@@H]3c4csc(n4)[C@H]4NC(=O)c5csc(n5)[C@H]([C@](C)(O)[C@@H](C)O)NC(=O)[C@H]5CSC(=N5)C(=CC)NC(=O)C([C@@H](C)O)NC(=O)c5csc(n5)[C@]3(CC2)NC(=O)[C@H](C)NC(=O)C(=C)NC(=O)[C@H](C)NC(=O)C([C@@H](C)CC)NC2C=Cc3c([C@H](C)O)cc(nc3C2O)C(=O)O[C@@H]4C)n1)C(N)=O` (stereo not given in full), the Potency in assay [1] is 11.4 µM (active). Also, the Potency result in assay [2], in assay [3], in [4], in assay [5], in assay [6] and in assay [7] was “inactive” throughout.
`COC(=O)C1=C(C)NC(C)=C(C(=O)O[C@H]2CCN(Cc3ccccc3)C2)[C@H]1c1cccc([N+](=O)[O-])c1`: the Potency entry in assay [1], in assay [2], in assay [3], in [4], in assay [5] and in [6] was “inactive” each time. In addition, the Potency entry in assay [7] was “inactive”.
On to `CN1CCCC(CN2c3ccccc3Sc3ccccc32)C1` (stereo not given), for which the Potency entry in [1], in assay [2], in [3], in [4], in assay [5] and in assay [6] was “inactive” in each case. The Potency result in [7] was “inactive”.
On to `COc1cc(-c2ccc(-[n+]3nc(-c4ccccc4)nn3-c3ccc([N+](=O)[O-])cc3)c(OC)c2)ccc1-[n+]1nc(-c2ccccc2)nn1-c1ccc([N+](=O)[O-])cc1`, for which the values for the Potency in assay [1] and in assay [2] were 5.96 µM (active) and 11.9 µM (active), respectively. Also, the Potency entry in assay [3], in assay [4], in assay [5], in assay [6] and in [7] was “inactive” each time.
For `CCCCCCC(=O)O[C@H]1CC[C@H]2[C@@H]3CCc4cc(O)ccc4[C@H]3CC[C@]12C`, the Potency result in assay [1], in assay [8], in assay [3], in [4], in assay [5] and in assay [6] was “inactive” in each case. Further, in [7], the Potency entry was “inactive”. For the same compound, the Potency in assay [9] was 11.9 µM (active).
With `Cc1cc(C(=O)NNCc2ccccc2)no1`, the Potency result in [1], in assay [2], in assay [4], in [5], in [6] and in [7] was “inactive” in each case.
In the case of `NCCC(=O)[N-][C@@H](Cc1cnc[nH]1)C(=O)O.[Zn]`, the Potency entry in assay [1], in [8], in [3], in assay [9], in [4] and in assay [5] was “inactive” in each case. Further, the Potency result in assay [6] and in assay [7] was “inactive” each time.
For the compound `O=C(O[C@H]1CN2CCC1CC2)N1CCc2ccccc2[C@@H]1c1ccccc1`, the Potency result in assay [1], in assay [2], in assay [3], in assay [4], in assay [5] and in assay [6] was “inactive” throughout. In assay [7], the Potency result was “inactive”.
With `C=CC[C@@H]1/C=C(\C)C[C@H](C)C[C@H](OC)[C@H]2O[C@@](O)(C(=O)C(=O)N3CCCC[C@H]3C(=O)O[C@H](/C(C)=C/[C@@H]3CC[C@@H](O)[C@H](OC)C3)[C@H](C)[C@@H](O)CC1=O)[C@H](C)C[C@@H]2OC`, the Potency entry in assay [1], in assay [4], in assay [5], in assay [6] and in assay [7] was “inactive” each time. Further, in assay [2], the Potency was 26.6 µM (active).
For `O=C(O)c1ccc(NC(=O)[C@H](Cc2ccc(O)cc2)NC(=O)c2ccccc2)cc1`, the Potency entry in assay [1], in [8], in assay [3], in assay [9], in [4] and in [5] was “inactive” each time. Further, the Potency entry in assay [6] and in [7] was “inactive” in each case.
For the compound `Cc1ccc(S(=O)(=O)NC(=O)N[C@@H](C)Cc2ccccc2)cc1`, the Potency result in assay [1], in assay [8], in [3], in assay [9], in assay [4] and in [5] was “inactive” throughout. The Potency entry in assay [6] and in assay [7] was “inactive” throughout.
Turning to `CCCCCCCCCCCCCCCC(=O)O[C@@H]1CC(C)=C(/C=C/C(C)=C/C=C/C(C)=C/C=C/C=C(C)/C=C/C=C(C)/C=C/C2=C(C)C[C@@H](OC(=O)CCCCCCCCCCCCCCC)CC2(C)C)C(C)(C)C1`, the Potency result in [1], in assay [8], in [3], in assay [9], in assay [4] and in assay [5] was “inactive” in each case. Besides, the Potency result in assay [6] and in assay [7] was “inactive” each time.
Consider `CCN(CC)Cc1cc(Nc2ccnc3cc(Cl)ccc23)ccc1O`, for which the Potency entry in assay [1], in assay [2], in assay [3], in [4], in [5] and in [6] was “inactive” in each case. Moreover, the Potency entry in assay [7] was “inactive”.
For the compound `C/C1=C2N=C(/C=C3N=C(/C(C)=C4\[N-][C@@](C)([C@@H]5N=C1[C@](C)(CCC(=O)NCC(C)OP(=O)(O)O[C@H]1[C@@H](O)[C@@H](n6cnc7cc(C)c(C)cc76)O[C@@H]1CO)[C@H]5CC(N)=O)[C@@](C)(CC(N)=O)[C@@H]4CCC(N)=O)[C@@](C)(CC(N)=O)[C@@H]\3CCC(N)=O)C(C)(C)[C@@H]/2CCC(N)=O.CC(=O)O.[Co]` (stereo not given in full), the Potency result in assay [1], in assay [2], in assay [3], in [4], in assay [5] and in assay [6] was “inactive” throughout. The Potency result in [7] is “inactive”.
For `CCCCCCCCCCCCCCCCCCCCCCO`, the Potency result in assay [1], in [2], in assay [9], in [4], in [5] and in assay [6] was “inactive” throughout. The Potency entry in assay [7] was “inactive”.

The values are drawn from PubChem BioAssay (Tox21).
